According to publication PMC6602471:

Each sequence was assayed against RUNX1 (Homo sapiens, UniProt Q01196 1-453) (assay: custom PBM; custom protein-binding microarray; buffer, salt, pH and temperature not stated; high values mean tight binding). Conditions: dsDNA, one strand shown.
RUNX1, sequence (Q01196 whole entry): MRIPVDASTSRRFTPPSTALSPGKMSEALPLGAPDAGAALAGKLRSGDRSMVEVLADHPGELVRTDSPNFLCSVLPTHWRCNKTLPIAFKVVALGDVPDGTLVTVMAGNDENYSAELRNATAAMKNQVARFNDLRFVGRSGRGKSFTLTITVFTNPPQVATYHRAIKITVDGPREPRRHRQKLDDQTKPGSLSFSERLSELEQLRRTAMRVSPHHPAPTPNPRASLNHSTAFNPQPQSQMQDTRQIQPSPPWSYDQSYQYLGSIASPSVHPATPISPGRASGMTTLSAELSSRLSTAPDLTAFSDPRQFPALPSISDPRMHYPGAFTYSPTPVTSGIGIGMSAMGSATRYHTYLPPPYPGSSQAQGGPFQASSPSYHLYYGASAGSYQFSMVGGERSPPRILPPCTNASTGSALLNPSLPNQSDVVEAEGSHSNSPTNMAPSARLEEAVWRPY
With “GCATACTGCTGACGTCAGCCACATACGCACACATACACATACACACATACACATACGCAC” the binding signal was 10.9 log fluorescence intensity. “GCATACGGCTGACTTCAGCCACATACGCACACATACACATACACACATACACATACGCAC” was tested, and the binding signal was 10.9 log fluorescence intensity. With “CGCGCATTCTGTGGTTGCGCACATACGCACACATACACATACACACATACACATACGCAC” the binding signal was 11.4 log fluorescence intensity. With “GCATACGTCTGACGTCAGCCACATACGCACACATACACATACACACATACACATACGCAC” the binding signal was 11 log fluorescence intensity. “GCGCACATTTCCCGTATATCATACACGCACACATACACATACACACATACACATACGCAC” was tested, and the binding signal was 11 log fluorescence intensity. “GCGCACATTTCCAGTAAATCATACACGCACACATACACATACACACATACACATACGCAC” was tested, and the binding signal was 10.9 log fluorescence intensity. In the case of “GCATACGGCTGACGTGAGCCACATACGCACACATACACATACACACATACACATACGCAC”, the binding signal is reported as 10.9 log fluorescence intensity. With “GCGCACAGTTCCCGTAAATCATACACGCACACATACACATACACACATACACATACGCAC” the binding signal was 10.9 log fluorescence intensity. For “CGCGCCCTCTGTGGTTGCGCACATACGCACACATACACATACACACATACACATACGCAC”, the binding signal was 11.5 log fluorescence intensity. In the case of “GCATACGGCTGACATCAGCCACATACGCACACATACACATACACACATACACATACGCAC”, the binding signal is reported as 10.9 log fluorescence intensity. In the case of “GCGCACATTTCCCGTAAACCATACACGCACACATACACATACACACATACACATACGCAC”, the binding signal is reported as 11 log fluorescence intensity. For “GCATACGGCTGAGGTCAGCCACATACGCACACATACACATACACACATACACATACGCAC”, the binding signal was 10.9 log fluorescence intensity. For “GCGCACATTTCCCGTAAATCATACACGCACACATACACATACACACATACACATACGCAC”, the binding signal was 11 log fluorescence intensity. For “GCATACGGCTCACGTCAGCCACATACGCACACATACACATACACACATACACATACGCAC”, the binding signal was 10.9 log fluorescence intensity. “CGCGCACTCTGTGGTTGCGCACATACGCACACATACACATACACACATACACATACGCAC” was tested, and the binding signal was 11.7 log fluorescence intensity. “GCGCACATTTCCCGTGAATCATACACGCACACATACACATACACACATACACATACGCAC” was tested, and the binding signal was 11 log fluorescence intensity. In the case of “GCATACGGCCGACGTCAGCCACATACGCACACATACACATACACACATACACATACGCAC”, the binding signal is reported as 11 log fluorescence intensity. With “GCGCACATTTCCCGTAAATTATACACGCACACATACACATACACACATACACATACGCAC” the binding signal was 10.9 log fluorescence intensity. In the case of “GCATACGGCTGACGTCAGCAACATACGCACACATACACATACACACATACACATACGCAC”, the binding signal is reported as 10.9 log fluorescence intensity. In the case of “GCGCACCTTTCCCGTAAATCATACACGCACACATACACATACACACATACACATACGCAC”, the binding signal is reported as 10.9 log fluorescence intensity. “CGCGCTCTCTGTGGTTGCGCACATACGCACACATACACATACACACATACACATACGCAC” was tested, and the binding signal was 11.4 log fluorescence intensity. With “GCATACCGCTGACGTCAGCCACATACGCACACATACACATACACACATACACATACGCAC” the binding signal was 10.9 log fluorescence intensity. “GCGCACATTTCCCTTAAATCATACACGCACACATACACATACACACATACACATACGCAC” was tested, and the binding signal was 11 log fluorescence intensity. For “CGCGCAATCTGTGGTTGCGCACATACGCACACATACACATACACACATACACATACGCAC”, the binding signal was 11.1 log fluorescence intensity. With “GCATACGGCTGACGTCAGCCACATACGCACACATACACATACACACATACACATACGCAC” the binding signal was 11 log fluorescence intensity. With “GCATACGGCTGACGTCAGTCACATACGCACACATACACATACACACATACACATACGCAC” the binding signal was 10.9 log fluorescence intensity. With “CGCGCACTCTGTGGTTGCACACATACGCACACATACACATACACACATACACATACGCAC” the binding signal was 11.6 log fluorescence intensity. In the case of “GCGCACATTCCCCGTAAATCATACACGCACACATACACATACACACATACACATACGCAC”, the binding signal is reported as 11 log fluorescence intensity. “GCATACGGCTGACGTCAGACACATACGCACACATACACATACACACATACACATACGCAC” was tested, and the binding signal was 10.9 log fluorescence intensity. “CGCGCACTCAGTGGTTGCGCACATACGCACACATACACATACACACATACACATACGCAC” was tested, and the binding signal was 11 log fluorescence intensity. For “GCATACGGCTGACGTAAGCCACATACGCACACATACACATACACACATACACATACGCAC”, the binding signal was 11 log fluorescence intensity. “CGCGCAGTCTGTGGTTGCGCACATACGCACACATACACATACACACATACACATACGCAC” was tested, and the binding signal was 11.4 log fluorescence intensity.
